Paper PMC7819943, “Rice protein-binding microarrays: a tool to detect cis-acting elements near promoter regions in rice”
Over roughly 68,000 sequences, “fluorescence intensity (a.u.)” has its median near 9,100; the highest 2% begin near 16,000. The full list was thinned out, with the highest values kept by preference.

target: OsWRKY34 (Oryza sativa, UniProt Q0JBA9 1-250); assay: protein-binding microarray (RPBM); PBS, 2% BSA, 51.3 ng/ul salmon testes DNA, 50 uM zinc acetate, 200 nM TF, 25 C, 1 h; high values mean tight binding; conditions: protein: recombinant; tags: N-terminal polyhistidine and DsRed monomer fusion (pET32a); label: CyDye5-dUTP incorporated in the synthesized complementary strand; 3' TTTTT single-stranded linker to array surface; dsDNA, one strand shown
Outline: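 The binding signal is fluorescence intensity per feature, in arbitrary units, read on an Axon 4000B scanner. Polyhistidine- and DsRed-tagged transcription factors (N-terminal fusions) from E. coli BL21-CodonPlus were purified on Ni–NTA and applied at 200 nM for 1 h at 25 °C to a double-stranded, BSA-blocked custom Agilent array in buffer with 50 µM zinc acetate.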

Sequence of OsWRKY34 (Q0JBA9 entry or part of it): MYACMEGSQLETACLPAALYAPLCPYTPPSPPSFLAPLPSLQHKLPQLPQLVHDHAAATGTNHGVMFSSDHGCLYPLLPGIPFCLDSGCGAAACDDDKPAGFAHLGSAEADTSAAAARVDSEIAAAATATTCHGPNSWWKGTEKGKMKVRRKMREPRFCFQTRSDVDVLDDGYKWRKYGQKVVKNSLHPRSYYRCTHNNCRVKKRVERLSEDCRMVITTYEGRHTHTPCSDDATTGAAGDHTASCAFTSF

Sequence | binding signal
CGTTGACTTTTTTAAATATATTTAGCAGTTCGTCTTATTACGGAGTCACCTAGTGCAG | 16500 fluorescence intensity (a.u.)
TTAACCTCTCTCTTAATTTCAGTTTGTTTGTTCGTTCGTTCGGAGTCACCTAGTGCAG | 9010 fluorescence intensity (a.u.)
CGCTGTATTTTGTTGGGATCACCTGTACATTTCTTCACAACGGAGTCACCTAGTGCAG | 10900 fluorescence intensity (a.u.)
CAAGGCCCGCCCATCCGTCTCCTCACACTCTGGCACACCTCGGAGTCACCTAGTGCAG | 8580 fluorescence intensity (a.u.)
GGCTTGATTTCTTCTTTTTTCTAATTTTCATATGGCTATTCGGAGTCACCTAGTGCAG | 9800 fluorescence intensity (a.u.)
AGCCTTCCGGTGAACTCCGGCGACGGGCGGGTGTGGGGATCGGAGTCACCTAGTGCAG | 11000 fluorescence intensity (a.u.)
AGTCCCAAGTCACAACTGACAACAAGGCAACTACTACTACCGGAGTCACCTAGTGCAG | 8360 fluorescence intensity (a.u.)
CATGTCCAACTTTAATTGTTCGTCTTTTTTTTGAAAAAACCGGAGTCACCTAGTGCAG | 8630 fluorescence intensity (a.u.)
GGCCGGCGGGTGGCCGGGTGGGGAGGAGGTCGGCAGGGCGCGGAGTCACCTAGTGCAG | 9780 fluorescence intensity (a.u.)
ATTTAGTTCTCAACATACCCCTTTTCATCTTTTTGTCAGACGGAGTCACCTAGTGCAG | 8840 fluorescence intensity (a.u.)
GTGTTAGGTGCTGAGATTTTTGTACTTGCTTTATTATTTTCGGAGTCACCTAGTGCAG | 8860 fluorescence intensity (a.u.)
CAGCGGAGAGCGGCGGCGGCGAGTAGGATGGGGTTTGATTCGGAGTCACCTAGTGCAG | 8380 fluorescence intensity (a.u.)
AGATGAGAGGTTTGGTTGGTTGGATGGTGGGGAGCGCCCGCGGAGTCACCTAGTGCAG | 10400 fluorescence intensity (a.u.)
TCTATTGGGGCGGGGTGTGGTAAGGAAATTACAGTTTGCACGGAGTCACCTAGTGCAG | 17700 fluorescence intensity (a.u.)
GTCTTATTGTGGTTGGGAGTTTAACGGTGTACCGAAGAAACGGAGTCACCTAGTGCAG | 8780 fluorescence intensity (a.u.)
TCCATCACTAGCTATTTTGGTACTTTCATCTACTTATTACCGGAGTCACCTAGTGCAG | 8340 fluorescence intensity (a.u.)
GCCGTTGACTTTTTTAAACATGTTTGACCGTTCGTCTTATCGGAGTCACCTAGTGCAG | 45200 fluorescence intensity (a.u.)
ACAGGGCTTGGAATAGGTTGGTGTACAGGGCGGTAGCTTACGGAGTCACCTAGTGCAG | 8670 fluorescence intensity (a.u.)
CATATATTGGTGTTGTGTGTGGGTGGGTGGGGCGGTGCTTCGGAGTCACCTAGTGCAG | 30900 fluorescence intensity (a.u.)
CTAATTGTTTTTTTAAATAGTGTTTTGTTTTATTGAAAACCGGAGTCACCTAGTGCAG | 9040 fluorescence intensity (a.u.)
TGCACTAGTATGTATGACGTTGACTGTTTTTTTAAGGACGCGGAGTCACCTAGTGCAG | 10200 fluorescence intensity (a.u.)
CTCCGCCGCCACGCTCGCCCGCTGTTTGCTCCGTCCGCAGCGGAGTCACCTAGTGCAG | 8350 fluorescence intensity (a.u.)

Sequence | binding signal
ATTCTCAAGTTTGAATTGGGTGTATTGGGTTGGGCTAAATCGGAGTCACCTAGTGCAG | 16700 fluorescence intensity (a.u.)
GATTTGGGTTGAAATATGATATGGGTTGGATTGGTTTGGACGGAGTCACCTAGTGCAG | 16100 fluorescence intensity (a.u.)
CAATTATTACAGGCGGCCAGCGCCTCATGGCTTTTACCTTCGGAGTCACCTAGTGCAG | 8660 fluorescence intensity (a.u.)
CGTCGGTGTGGTATGCTTGTCGCGCGGCGGCGCGGCCGTACGGAGTCACCTAGTGCAG | 8790 fluorescence intensity (a.u.)
AGGTGGTGTAGCGCGCGCGGGTGGGGTTGGGTTACGTGGTCGGAGTCACCTAGTGCAG | 15600 fluorescence intensity (a.u.)
AATATATGACGCCGTTAACTTTTCGAACAACATTTGACTACGGAGTCACCTAGTGCAG | 9760 fluorescence intensity (a.u.)
GCTGCGGCCGTCAACGTGGTCGTCGTCTCCGCGGCCGCCGCGGAGTCACCTAGTGCAG | 46900 fluorescence intensity (a.u.)
TAGGTTTTTTTTTACTTTTTAACTTGGCTGATTTTATTGACGGAGTCACCTAGTGCAG | 8760 fluorescence intensity (a.u.)
CTCACCGCGCCGCTCACCTCCTCAAGACCACCACCCACCACGGAGTCACCTAGTGCAG | 9730 fluorescence intensity (a.u.)
GTTACCCCGATTAGTTAGTTTATGTTGTACATGCTGTTGACGGAGTCACCTAGTGCAG | 11000 fluorescence intensity (a.u.)
TCGTCCGCTGCAGCCGCTCGCTAGCTAGTAGCTATAGCTACGGAGTCACCTAGTGCAG | 8160 fluorescence intensity (a.u.)
TTCTCCATTTTTTCATGGTTGACTCTAATCTTCATGACTACGGAGTCACCTAGTGCAG | 8280 fluorescence intensity (a.u.)
CTGGGGTTAGTTCTATGGATATTTGCTACTCCTGTTGATACGGAGTCACCTAGTGCAG | 8220 fluorescence intensity (a.u.)
CACACTGTGCACGCCATTCTTATCTTGTCTAGCTTCATCTCGGAGTCACCTAGTGCAG | 16600 fluorescence intensity (a.u.)
TGGGGTTTTCTTTTTTGGGTTGGGTTGATCTTTTGGGTGGCGGAGTCACCTAGTGCAG | 36600 fluorescence intensity (a.u.)
TGCAGATATTGGCATCGATTGCTCACTTCAGGTGATTTTTCGGAGTCACCTAGTGCAG | 8060 fluorescence intensity (a.u.)
TTTGACACCGTTGACTTTTTAGTACGTATTTGATCATTCGCGGAGTCACCTAGTGCAG | 33800 fluorescence intensity (a.u.)
TACCTCCGTTTTTTAATAGATGACGCCGTTGACTTTTTCTCGGAGTCACCTAGTGCAG | 25000 fluorescence intensity (a.u.)
AAGACATGTGAATTTTGGTGGGATGTGGATGGGGAATTGACGGAGTCACCTAGTGCAG | 9840 fluorescence intensity (a.u.)
ATTTGTTTCTAAATATTTGACACCGTTGACTTTTTAGCACCGGAGTCACCTAGTGCAG | 24100 fluorescence intensity (a.u.)
CTTTCGCGTTTTCCTTGGGTTTGACAATGGGCTACATTGCCGGAGTCACCTAGTGCAG | 9400 fluorescence intensity (a.u.)
CGGTTGCGGGTGGGCAGCGGCAGCGTCGCCGGCTGGGGCGCGGAGTCACCTAGTGCAG | 9840 fluorescence intensity (a.u.)
